Data on 4 compounds can be found in ChEMBL document CHEMBL3988442, “University of Dundee, Small-Polar-MMV Screening Library” (2021).

The target in experiment [1] is T1, Methionyl-tRNA synthetase, putative (Leishmania donovani (strain BPK282A1)) (UniProt E9BF75).
T1 sequence (whole entry): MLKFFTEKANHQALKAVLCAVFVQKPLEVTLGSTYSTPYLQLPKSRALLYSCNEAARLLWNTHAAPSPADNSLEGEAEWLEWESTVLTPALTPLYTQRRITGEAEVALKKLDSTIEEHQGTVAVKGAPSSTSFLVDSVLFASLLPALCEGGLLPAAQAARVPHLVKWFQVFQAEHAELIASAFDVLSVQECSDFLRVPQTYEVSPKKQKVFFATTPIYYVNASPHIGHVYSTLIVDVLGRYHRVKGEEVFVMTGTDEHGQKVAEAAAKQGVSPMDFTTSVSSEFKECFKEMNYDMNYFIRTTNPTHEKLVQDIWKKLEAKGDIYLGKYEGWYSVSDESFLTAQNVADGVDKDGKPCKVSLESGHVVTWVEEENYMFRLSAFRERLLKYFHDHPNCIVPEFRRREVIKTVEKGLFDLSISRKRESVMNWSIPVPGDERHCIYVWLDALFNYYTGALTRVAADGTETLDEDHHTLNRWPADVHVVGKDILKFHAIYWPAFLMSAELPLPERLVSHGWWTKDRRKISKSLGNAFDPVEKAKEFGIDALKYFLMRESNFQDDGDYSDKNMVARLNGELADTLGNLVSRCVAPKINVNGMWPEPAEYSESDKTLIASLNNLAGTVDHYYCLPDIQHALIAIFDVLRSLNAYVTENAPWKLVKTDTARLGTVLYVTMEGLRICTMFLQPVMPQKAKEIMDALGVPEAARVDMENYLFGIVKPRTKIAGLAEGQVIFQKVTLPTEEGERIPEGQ
As to the kind of experiment: Leishmania donovani Methionine tRNA synthetase (LdMetRS):v7. Dose response assay. It counts as functional. Also noted: conc 80 nM, time 150 minutes.

Experiment [2] has as its target Protein translocase subunit SecA (Escherichia coli (strain K12)) (UniProt P10408). Kind of experiment: Assay to Identify E. coli SecA ATPase Inhibitors. It counts as functional. More on the design: scale not given: direction of the effect not stated beside the values. The following applies: 30 µM.
The target of experiment [3] is T2, Ubiquitin-activating enzyme e1, putative (Leishmania donovani (strain BPK282A1)) (UniProt E9BSI1).
T2 sequence (whole entry): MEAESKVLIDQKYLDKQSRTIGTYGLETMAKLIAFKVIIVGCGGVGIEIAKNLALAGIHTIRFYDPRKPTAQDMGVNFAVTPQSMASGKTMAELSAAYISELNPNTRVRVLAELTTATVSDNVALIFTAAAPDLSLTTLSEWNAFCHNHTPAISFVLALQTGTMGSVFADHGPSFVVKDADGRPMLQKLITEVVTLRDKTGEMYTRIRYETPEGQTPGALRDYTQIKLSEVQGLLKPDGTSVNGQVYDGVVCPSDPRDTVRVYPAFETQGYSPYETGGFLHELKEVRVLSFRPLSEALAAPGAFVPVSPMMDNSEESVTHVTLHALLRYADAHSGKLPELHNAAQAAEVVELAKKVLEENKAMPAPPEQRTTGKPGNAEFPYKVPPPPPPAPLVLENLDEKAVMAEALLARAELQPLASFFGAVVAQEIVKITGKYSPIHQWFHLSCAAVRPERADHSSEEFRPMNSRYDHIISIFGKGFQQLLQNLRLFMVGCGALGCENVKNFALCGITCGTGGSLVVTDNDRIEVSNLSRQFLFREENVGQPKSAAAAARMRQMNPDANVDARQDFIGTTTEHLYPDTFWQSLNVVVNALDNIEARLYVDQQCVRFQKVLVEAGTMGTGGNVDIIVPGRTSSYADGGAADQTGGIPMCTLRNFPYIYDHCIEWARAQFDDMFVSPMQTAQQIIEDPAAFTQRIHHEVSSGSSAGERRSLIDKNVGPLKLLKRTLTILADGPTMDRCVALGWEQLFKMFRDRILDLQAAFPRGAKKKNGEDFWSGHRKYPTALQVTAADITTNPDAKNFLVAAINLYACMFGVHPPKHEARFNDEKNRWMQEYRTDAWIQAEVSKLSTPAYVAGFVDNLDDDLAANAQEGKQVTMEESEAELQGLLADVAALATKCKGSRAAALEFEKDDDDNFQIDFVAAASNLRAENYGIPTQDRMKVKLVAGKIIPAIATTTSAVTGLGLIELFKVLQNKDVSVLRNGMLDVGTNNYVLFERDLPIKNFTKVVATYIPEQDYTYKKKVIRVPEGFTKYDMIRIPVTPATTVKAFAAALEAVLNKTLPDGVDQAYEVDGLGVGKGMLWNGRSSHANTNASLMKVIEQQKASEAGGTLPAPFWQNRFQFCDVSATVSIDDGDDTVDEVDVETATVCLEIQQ
As to the kind of experiment: Leishmania donovani Ubiquitin Activating Enzyme (LdE1). It counts as functional. More on the design: scale not given: direction of the effect not stated beside the values. The settings on record: 30 µM.

Experiment [4] addresses AMP-activated protein kinase, AMPK (Homo sapiens) (UniProt P54646+O43741+P54619+Q9UGJ0+Q9Y478+Q13131+Q9UGI9). As to the kind of experiment: AMP-dependent Kinase enzyme assay. An in vitro enzyme assay that detects ADP turnover that is directly proportional to AMPK activity. This uses naive AMPK that is activated during the assay with MK-8722. The settings on record: 30 µM. Also noted: scale not given: direction of the effect not stated beside the values. It counts as functional.

The target of experiment [5] is Sialic acid-binding Ig-like lectin 9 (Homo sapiens) (UniProt Q9Y336). As to the kind of experiment: Hs-Siglec9 ALPHAscreen SOP 20170721. Also noted: scale not given: direction of the effect not stated beside the values. The settings on record: 10 µM. In general terms: Alpha assays give light when donor and acceptor beads are brought close together.
Experiment [6] has as its system Trypanosoma cruzi. Kind of experiment: Trypanosoma cruzi phosphomannomutase and mannose-1-phosphate guanylyltransferase assay. More on the design: scale not given: direction of the effect not stated beside the values. It counts as functional. The settings on record: 10 µM.
In experiment [7] the target is T3, Arginase-2, mitochondrial (Homo sapiens) (UniProt P78540).
T3 sequence (whole entry): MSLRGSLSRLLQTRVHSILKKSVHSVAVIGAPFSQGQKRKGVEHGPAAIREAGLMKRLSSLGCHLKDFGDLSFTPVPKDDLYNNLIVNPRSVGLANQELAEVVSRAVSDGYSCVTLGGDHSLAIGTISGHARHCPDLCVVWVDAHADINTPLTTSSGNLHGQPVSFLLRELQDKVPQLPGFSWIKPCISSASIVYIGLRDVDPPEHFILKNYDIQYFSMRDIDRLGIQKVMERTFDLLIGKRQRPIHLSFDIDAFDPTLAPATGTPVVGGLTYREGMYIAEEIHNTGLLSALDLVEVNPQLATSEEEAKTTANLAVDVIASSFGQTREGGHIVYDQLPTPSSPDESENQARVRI
Kind of experiment: in vitro enzyme assay to detect the production of urea directly proportional to the activity of Arginase II. It counts as functional. Also noted: scale not given: in the data most compounds retested in dose-response had high values. The following applies: 33.3 µM.

The target in experiment [8] is T4, Proteasome subunit beta (Trypanosoma cruzi) (UniProt O96673).
T4 sequence (whole entry): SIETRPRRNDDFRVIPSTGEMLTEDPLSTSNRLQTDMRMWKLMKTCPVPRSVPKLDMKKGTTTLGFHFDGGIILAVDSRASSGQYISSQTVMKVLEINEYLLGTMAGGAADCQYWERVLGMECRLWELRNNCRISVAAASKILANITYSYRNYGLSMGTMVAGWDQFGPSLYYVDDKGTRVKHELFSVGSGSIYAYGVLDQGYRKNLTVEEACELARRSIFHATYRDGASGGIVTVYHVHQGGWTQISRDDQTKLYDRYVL
As to the kind of experiment: Trypanosoma cruzi proteasome chymotrypsin-like activity (TcProtChymo) assay. The experiment is classed as functional. The following applies: 9.37 µM. Also noted: scale not given: in the data most compounds retested in dose-response had high values.

Experiment [9] is filed under the species Homo sapiens. As to the kind of experiment: To identify inhibition of the IFN signalling (Jak-Stat) pathway via expression of an eGFP reporter gene under the control of an IFN-stimulated response element (ISRE) containing MxA promoter. The experiment is classed as functional. Also noted: scale not given: direction of the effect not stated beside the values. The settings on record: 30 µM.

Experiment [10] deals with T5, Tyrosyl-tRNA synthetase, putative (Trypanosoma cruzi (strain CL Brener)) (UniProt Q4DSP6).
T5 sequence (whole entry): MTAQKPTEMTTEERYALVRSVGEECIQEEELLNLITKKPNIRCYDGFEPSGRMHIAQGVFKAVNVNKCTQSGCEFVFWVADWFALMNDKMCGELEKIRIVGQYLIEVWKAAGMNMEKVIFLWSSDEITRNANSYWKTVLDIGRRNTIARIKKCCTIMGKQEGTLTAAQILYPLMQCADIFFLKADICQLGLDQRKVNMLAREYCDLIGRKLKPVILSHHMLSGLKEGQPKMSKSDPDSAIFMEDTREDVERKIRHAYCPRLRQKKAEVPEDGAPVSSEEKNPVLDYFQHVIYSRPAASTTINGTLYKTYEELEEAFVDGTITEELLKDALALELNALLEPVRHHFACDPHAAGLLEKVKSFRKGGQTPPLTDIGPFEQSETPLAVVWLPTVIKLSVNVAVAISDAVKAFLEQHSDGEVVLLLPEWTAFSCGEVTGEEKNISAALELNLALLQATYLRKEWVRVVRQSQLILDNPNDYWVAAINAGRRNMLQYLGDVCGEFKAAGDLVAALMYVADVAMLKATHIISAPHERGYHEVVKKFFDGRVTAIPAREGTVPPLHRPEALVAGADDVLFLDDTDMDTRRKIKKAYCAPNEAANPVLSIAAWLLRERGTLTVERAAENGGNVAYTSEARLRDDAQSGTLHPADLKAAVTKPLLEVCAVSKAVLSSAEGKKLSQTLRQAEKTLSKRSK
As to the kind of experiment: Trypanosoma cruzi tyrosyl tRNA synthetase (TcYRS) _High Tyrosine SOP. The experiment is classed as functional. More on the design: scale not given: in the data most compounds retested in dose-response had high values. The settings on record: 30 µM.

In experiment [11] the target is T5, Tyrosyl-tRNA synthetase, putative (Trypanosoma cruzi (strain CL Brener)). As to the kind of experiment: Trypanosoma cruzi tyrosyl tRNA synthetase (TcYRS) SOP. The experiment is classed as functional. Also noted: scale not given: direction of the effect not stated beside the values. The following applies: 30 µM.
Experiment [12] has as its target Chromo domain-containing protein 1 (Saccharomyces cerevisiae (strain ATCC 204508 / S288c) (Baker's yeast)) (UniProt P32657). As to the kind of experiment: ScCHD-1 Enzyme Inhibition Assay. The experiment is classed as functional. More on the design: scale not given: in the data most compounds retested in dose-response had high values. The following applies: 30 µM.

For some assays here: Potency and affinity values are given separately.

Chain of Sialic acid-binding Ig-like lectin 9 (Homo sapiens) (Q9Y336 whole entry): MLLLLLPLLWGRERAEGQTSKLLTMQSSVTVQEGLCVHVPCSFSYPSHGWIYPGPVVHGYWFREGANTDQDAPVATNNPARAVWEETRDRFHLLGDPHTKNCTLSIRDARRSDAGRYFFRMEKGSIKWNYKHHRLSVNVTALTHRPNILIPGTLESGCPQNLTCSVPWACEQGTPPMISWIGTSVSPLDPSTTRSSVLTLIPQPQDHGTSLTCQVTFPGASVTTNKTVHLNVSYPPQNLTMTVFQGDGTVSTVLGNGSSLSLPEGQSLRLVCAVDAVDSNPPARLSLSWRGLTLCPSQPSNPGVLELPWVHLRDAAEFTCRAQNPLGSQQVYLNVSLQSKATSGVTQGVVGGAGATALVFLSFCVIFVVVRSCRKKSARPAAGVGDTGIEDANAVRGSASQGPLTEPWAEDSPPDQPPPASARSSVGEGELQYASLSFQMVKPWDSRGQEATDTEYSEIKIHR
Chain of Chromo domain-containing protein 1 (Saccharomyces cerevisiae (strain ATCC 204508 / S288c) (Baker's yeast)) (P32657 whole entry, the tested form may be a part): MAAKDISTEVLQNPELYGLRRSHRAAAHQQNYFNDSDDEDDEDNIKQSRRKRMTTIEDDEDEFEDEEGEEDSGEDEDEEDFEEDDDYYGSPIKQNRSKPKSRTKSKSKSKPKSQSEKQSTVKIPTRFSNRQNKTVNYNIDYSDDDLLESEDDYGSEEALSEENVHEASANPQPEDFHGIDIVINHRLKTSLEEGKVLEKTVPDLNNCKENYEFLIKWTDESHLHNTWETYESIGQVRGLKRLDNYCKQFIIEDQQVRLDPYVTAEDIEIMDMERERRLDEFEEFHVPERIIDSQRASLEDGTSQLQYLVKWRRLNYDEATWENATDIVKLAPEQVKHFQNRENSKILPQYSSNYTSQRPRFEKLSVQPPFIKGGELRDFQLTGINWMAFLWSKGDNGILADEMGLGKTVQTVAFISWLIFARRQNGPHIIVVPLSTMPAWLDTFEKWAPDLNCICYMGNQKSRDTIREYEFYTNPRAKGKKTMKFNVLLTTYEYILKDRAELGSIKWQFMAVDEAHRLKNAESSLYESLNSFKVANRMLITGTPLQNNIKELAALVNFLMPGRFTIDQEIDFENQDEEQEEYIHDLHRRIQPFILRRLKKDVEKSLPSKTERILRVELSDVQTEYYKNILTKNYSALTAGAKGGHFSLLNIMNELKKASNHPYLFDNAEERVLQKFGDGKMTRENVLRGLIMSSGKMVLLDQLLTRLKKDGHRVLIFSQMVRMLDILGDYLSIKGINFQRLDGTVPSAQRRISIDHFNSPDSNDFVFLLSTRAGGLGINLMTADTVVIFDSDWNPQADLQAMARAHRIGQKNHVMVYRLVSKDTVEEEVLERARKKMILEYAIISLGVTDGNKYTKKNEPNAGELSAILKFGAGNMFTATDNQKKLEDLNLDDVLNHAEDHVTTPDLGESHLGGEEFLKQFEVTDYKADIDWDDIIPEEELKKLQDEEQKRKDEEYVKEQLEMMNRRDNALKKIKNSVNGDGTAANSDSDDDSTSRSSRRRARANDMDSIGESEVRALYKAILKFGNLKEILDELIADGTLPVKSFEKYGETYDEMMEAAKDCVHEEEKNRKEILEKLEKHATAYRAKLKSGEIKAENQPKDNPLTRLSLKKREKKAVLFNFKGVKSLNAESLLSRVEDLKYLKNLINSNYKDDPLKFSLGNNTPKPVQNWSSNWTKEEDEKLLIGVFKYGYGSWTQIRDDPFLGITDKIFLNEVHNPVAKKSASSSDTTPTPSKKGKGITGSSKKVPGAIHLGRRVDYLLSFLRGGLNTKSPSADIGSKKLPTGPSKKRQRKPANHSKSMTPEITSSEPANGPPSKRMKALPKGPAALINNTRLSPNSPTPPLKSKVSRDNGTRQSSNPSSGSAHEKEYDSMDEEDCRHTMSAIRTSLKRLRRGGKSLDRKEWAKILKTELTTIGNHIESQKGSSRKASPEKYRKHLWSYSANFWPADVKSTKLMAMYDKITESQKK
Chain of Protein translocase subunit SecA (Escherichia coli (strain K12)) (P10408 whole entry): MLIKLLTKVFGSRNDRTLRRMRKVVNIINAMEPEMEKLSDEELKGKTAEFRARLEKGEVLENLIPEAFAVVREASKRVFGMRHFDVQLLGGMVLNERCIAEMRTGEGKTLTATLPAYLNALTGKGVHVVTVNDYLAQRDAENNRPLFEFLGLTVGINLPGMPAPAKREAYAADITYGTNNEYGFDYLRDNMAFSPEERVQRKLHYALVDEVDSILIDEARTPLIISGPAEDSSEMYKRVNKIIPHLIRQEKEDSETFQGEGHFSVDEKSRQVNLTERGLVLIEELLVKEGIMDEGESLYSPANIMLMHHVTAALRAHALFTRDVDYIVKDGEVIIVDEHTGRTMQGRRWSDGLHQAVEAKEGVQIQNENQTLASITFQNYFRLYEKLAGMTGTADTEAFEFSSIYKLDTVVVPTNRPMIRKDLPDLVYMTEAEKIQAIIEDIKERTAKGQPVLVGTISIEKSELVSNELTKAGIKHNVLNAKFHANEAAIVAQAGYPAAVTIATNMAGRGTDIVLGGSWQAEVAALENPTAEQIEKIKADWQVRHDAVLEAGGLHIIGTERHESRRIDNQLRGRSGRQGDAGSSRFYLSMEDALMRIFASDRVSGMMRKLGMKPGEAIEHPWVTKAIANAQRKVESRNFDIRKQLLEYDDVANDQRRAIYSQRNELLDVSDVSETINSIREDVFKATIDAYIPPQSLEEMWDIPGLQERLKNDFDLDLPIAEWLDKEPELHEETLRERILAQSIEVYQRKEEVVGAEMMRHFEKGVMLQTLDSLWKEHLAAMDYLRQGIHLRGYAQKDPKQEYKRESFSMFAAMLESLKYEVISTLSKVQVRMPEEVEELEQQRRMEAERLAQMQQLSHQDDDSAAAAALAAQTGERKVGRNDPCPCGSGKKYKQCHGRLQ

In the case of `O=C(CC1=CCCCC1)NCCc1csc(N2CCCC2)n1`, the PXC50 is 4.26 in experiment [1] (BOTTOM 3.701535951, HILLSLOPE 1.30756587, MAX_EFFECT 71.01449275, TOP 100.0); 4.32 in experiment [1] (BOTTOM -1.141810122, HILLSLOPE 1.921557011, MAX_EFFECT 84.15841584, TOP 100.0); less than 4 in [1] (MAX_EFFECT 3.162055336); less than 4 in [1] (MAX_EFFECT 8.571428571); less than 4 in experiment [1] (MAX_EFFECT 50.53763441). Besides, the Percent Effect in [2] is -6.52%; in experiment [3], -5.33%; in [4], -0.418%; in experiment [5], 8.91%; in [6], 15.9%; in experiment [7], -1.56%. Also, the Percent Effect in experiment [8] is 25.3%; in [9] it was -20.2%; in [10], 23.5%; in experiment [11] it was 8.64%; in experiment [12], 33%.

Consider `FC1(F)CCN(Cc2cccnc2)CC12CCN(c1ccccc1)C2` (centres undefined), for which the PXC50 in [1] (BOTTOM -4.019199092, HILLSLOPE 0.87851595, MAX_EFFECT 63.88888889, TOP 104.3685566) is 4.25; in [1] (BOTTOM -4.110370477, HILLSLOPE 0.854311737, MAX_EFFECT 59.79202773, TOP 100.0) it was 4.27; in experiment [1] (BOTTOM -6.339797733, HILLSLOPE 0.853335904, MAX_EFFECT 59.06040268, TOP 100.0), 4.22; in [1] (MAX_EFFECT 7.101727447), less than 4; in experiment [1] (MAX_EFFECT 13.23763955), less than 4.

As for `O=C(c1cc(=O)n(-c2ccccc2)[nH]1)N1CCCC(c2ccn[nH]2)C1` (centres undefined), the PXC50 in experiment [1] (BOTTOM 0.320076031, HILLSLOPE 1.262872317, MAX_EFFECT 68.45753899, TOP 100.0) is 4.26; in [1] (BOTTOM -1.400745031, HILLSLOPE 1.149427593, MAX_EFFECT 63.75838926, TOP 91.13261067), 4.31; in [1] (BOTTOM -5.915072335, HILLSLOPE 1.793815397, MAX_EFFECT 65.97222222, TOP 99.62132459) it was 4.18. Also, the Percent Effect in experiment [4] was -16.1%.

As for `O=C(NCc1cnn2cccnc12)c1cccc(CC2CCNCC2)c1`, the PXC50 in [1] (BOTTOM 2.141206025, HILLSLOPE 1.62116593, MAX_EFFECT 62.52189142, TOP 100.0) was 4.14; in [1] (BOTTOM 2.892347169, HILLSLOPE 1.976450586, MAX_EFFECT 93.87755102, TOP 100.0) it was 4.43; in experiment [1] (BOTTOM 5.673984802, HILLSLOPE 1.822868055, MAX_EFFECT 90.57971014, TOP 100.0) it was 4.44. Also, the Percent Effect in [4] was 2.98%.
